Structures are written as SMILES. Records with an inconclusive call do not appear. Active and inactive are the calls of the source. Rule for the calls: active = hit-call score of the fitted dose curve at least 0.9, where 1 is the maximum; inconclusive = response in the unintended direction; inactive = score below 0.9.

Nine compounds from PubChem BioAssay (EPA / NIEHS) can be followed below.

Sequence of rat CYP2C12, Cyp2c12 (gene 25011) (P11510 whole entry, looked up): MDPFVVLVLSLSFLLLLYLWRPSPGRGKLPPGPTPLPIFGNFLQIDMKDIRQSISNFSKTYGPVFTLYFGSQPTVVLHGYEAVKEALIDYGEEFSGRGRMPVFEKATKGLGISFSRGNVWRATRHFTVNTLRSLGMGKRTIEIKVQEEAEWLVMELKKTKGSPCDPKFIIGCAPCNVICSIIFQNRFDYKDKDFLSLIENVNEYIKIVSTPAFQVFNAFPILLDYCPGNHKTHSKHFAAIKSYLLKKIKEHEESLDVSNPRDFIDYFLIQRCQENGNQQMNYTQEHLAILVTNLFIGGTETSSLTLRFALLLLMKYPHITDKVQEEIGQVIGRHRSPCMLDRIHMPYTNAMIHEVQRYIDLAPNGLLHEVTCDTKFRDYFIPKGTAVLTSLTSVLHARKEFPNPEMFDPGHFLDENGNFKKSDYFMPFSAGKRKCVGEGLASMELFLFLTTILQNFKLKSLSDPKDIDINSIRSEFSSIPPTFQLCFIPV
Sequence of human CYP4F12, CYP4F12 (gene 66002) (Q9HCS2 whole entry, looked up): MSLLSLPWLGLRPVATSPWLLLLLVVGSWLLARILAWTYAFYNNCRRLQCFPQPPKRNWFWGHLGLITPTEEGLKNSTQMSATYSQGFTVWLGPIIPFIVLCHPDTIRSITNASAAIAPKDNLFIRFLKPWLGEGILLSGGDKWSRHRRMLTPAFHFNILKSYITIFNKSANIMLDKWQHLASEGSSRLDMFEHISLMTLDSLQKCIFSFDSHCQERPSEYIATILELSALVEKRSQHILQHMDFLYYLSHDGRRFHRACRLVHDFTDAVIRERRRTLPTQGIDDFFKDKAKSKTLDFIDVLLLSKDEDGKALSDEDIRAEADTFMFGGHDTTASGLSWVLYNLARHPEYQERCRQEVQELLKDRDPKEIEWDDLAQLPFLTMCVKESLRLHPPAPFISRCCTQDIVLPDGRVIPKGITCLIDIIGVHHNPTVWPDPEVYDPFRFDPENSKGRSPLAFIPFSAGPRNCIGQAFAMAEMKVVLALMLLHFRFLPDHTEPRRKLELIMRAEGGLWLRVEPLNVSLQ

In one assay the target is human CYP4F12, CYP4F12 (gene 66002) (UniProt Q9HCS2). Kind of assay: NVS_ADME_hCYP4F12: NovaScreen (NVS) CYP450-related Enzyme Activity (ADME) Assay for human CYP4F12 (AID 2283111). An outline of the steps:
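Cell-free fluorescence assay of recombinant human CYP4F12 activity on a specific substrate, read 0.5 h after dosing. Primary screen in duplicate at 10 uM, then concentration series for actives; loss of signal fitted against acetonitrile negative control.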
With `CC1=CC(=O)/C(=C(/C)O)C(=O)O1`, the AC50 was 1520 nM (active).

`CC(=O)[C@H]1CC[C@H]2[C@@H]3CCC4=CC(=O)CC[C@]4(C)[C@H]3CC[C@]12C`: the compound was called inactive.

In the case of `Oc1ccc(C(c2ccc(O)cc2)C(Cl)(Cl)Cl)cc1`, the AC50 was 615 nM (active).

For `CCCCC(CC)COC(=O)c1ccccc1C(=O)O` (stereo unspecified), the result was inactive.

With `S=C(S)NCCNC(=S)S.[Mn+2].[S-]C([S-])=NCCN=C([S-])[S-].[Zn+2]`, the outcome was inactive.

`C[C@]12CC[C@@H]3c4ccc(O)cc4CC[C@H]3[C@@H]1CC[C@@H]2O`: the compound was called inactive.

A further assay has as its target rat CYP2C12, Cyp2c12 (gene 25011) (UniProt P11510). Kind of assay: NVS_ADME_rCYP2C12: NovaScreen (NVS) CYP450-related Enzyme Activity (ADME) Assay for rat CYP2C12 (AID 2283119). As for the experimental part:
NVS_ADME_rCYP2C12 is a biochemical, single-readout assay that uses extracted gene-proteins in a cell-free assay. Measurements were taken 0.5 hour after chemical dosing in a 96-well plate.NVS_ADME_rCYP2C12 is one of one assay component(s) measured or calculated from the NVS_ADME_rCYP2C12 assay. It is designed to make measurements of enzyme activity, a form of enzyme reporter, as detected with fluorescence intensity signals by Fluorescence technology.Data from the assay component NVS_ADME_rCYP2C12 was analyzed into 1 assay endpoint. This assay endpoint, NVS_ADME_rCYP2C12, was analyzed in the positive analysis fitting direction relative to Acetonitrile as the negative control and baseline of activity. Using a type of enzyme reporter, loss-of-signal activity can be used to understand changes in the enzymatic activity as they relate to the gene Cyp2c12. Furthermore, this assay endpoint can be referred to as a primary readout, because this assay has produced multiple assay endpoints where this one serves a enzymatic activity function. To generalize the intended target to other relatable targets, this assay endpoint is annotated to the cyp intended target family, where the subfamily is xenobiotic metabolism.
Binding assays used specific radioligands (tritiated, iodinated) with non-radioactive competitive displacement ligands in agonist or antagonist protocols (as indicated) and various reference compounds and inhibitors to titrate specific binding to receptors and transporters. Most enzyme assays (CYPs, kinases, phosphatases, proteases, HDACs) used recombinant protein and specific substrates (fluorescence mostly, some colorimetric and radioactive) and inhibitors, followed by a biochemical separation of substrate and product. All assays for the biochemical HTS were initially run in duplicate at a single concentration (10 uM for CYP450 assays and 25 uM for all others). […] Each assay was run with positive and negative controls, and concurrent controls on every plate. The follow-up (secondary) screen tested active chemical-pairs in concentration series, as well as a few additional assays not tested in the primary screen, some selected negative inactives, and several cases re-run in the concentration series for confirmatory purposes.
In the case of `S=C([S-])NCCNC(=S)[S-].[Mn+2]`, the compound was classed as inactive.

Regarding `C=CCOC(Cn1ccnc1)c1ccc(Cl)cc1Cl` (stereo unspecified), the AC50 was 2130 nM (active).

For `Oc1ccc(C(c2ccc(O)cc2)C(Cl)(Cl)Cl)cc1`, the call was inactive.

In the case of `C[C@]12CC[C@@H]3c4ccc(O)cc4CC[C@H]3[C@@H]1CC[C@@H]2O`, the call was inactive.

Consider `CC(C)(C)[C@@H](O)[C@@H](Cc1ccc(Cl)cc1)n1cncn1`, for which the AC50 is 5820 nM (active).
